B1: unnamed (peptide)
chain: FFRRSELYLPNSSKA
B2: unnamed (peptide)
chain: SKSRLLIELPEGFFT

What follows are binders tested against CaNbp2 (assay: SPOT peptide array binding signal intensity (averaged, normalized) (arbitrary units (background-subtracted, floor 0; scale differs between SH3 domains)); higher = stronger binding of the SH3 domain to the peptide).
Method in brief: (§1)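 Peptides were synthetic 15-mers on cellulose membranes, with every cysteine replaced by serine. They were incubated overnight at 4°C with GST-SH3 domains from four yeast species at 10 μg/ml in TBS-based blocking buffer. Binding signal, the replicate-averaged normalized and background-subtracted spot intensity, is in arbitrary units that differ between domains.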

Binder	SPOT peptide array binding signal intensity
B1	89
B2	34.5

The binders below were run against CaRvs167 in the same assay as above.
Method in brief: as §1

Binder	SPOT peptide array binding signal intensity
B1	4.5
B2	1.83

The binders below were run against CaRvs167-3 in the same assay as above.
Method in brief: as §1

Binder	SPOT peptide array binding signal intensity
B1	16.2
B2	51.8

What follows are binders tested against CaSho1 in the same assay as above.
Method in brief: as §1

Binder	SPOT peptide array binding signal intensity
B1	318
B2	56.5

The binders below were run against CaSla1-D1-D2 in the same assay as above.
Method in brief: as §1

Binder	SPOT peptide array binding signal intensity
B1	≤ 0
B2	≤ 0

The binders below were run against CaSla1-D3 in the same assay as above.
Method in brief: as §1

Binder	SPOT peptide array binding signal intensity
B1	≤ 0
B2	22

Each binder was assayed against ScAbp1 in the same assay as above.
Method in brief: as §1

Binder	SPOT peptide array binding signal intensity
B1	47
B2	≤ 0

These binders were tested against ScBbc1 in the same assay as above.
Method in brief: as §1

Binder	SPOT peptide array binding signal intensity
B1	≤ 0
B2	1

These binders were tested against ScBem1-D1 in the same assay as above.
Method in brief: as §1

Binder	SPOT peptide array binding signal intensity
B1	18
B2	11.5

Each binder was assayed against ScBzz1-D1 in the same assay as above.
Method in brief: as §1

Binder	SPOT peptide array binding signal intensity
B1	11
B2	75.5

Each binder was assayed against ScBzz1-D2 in the same assay as above.
Method in brief: as §1

Binder	SPOT peptide array binding signal intensity
B1	20
B2	125

The binders below were run against ScCyk3 in the same assay as above.
Method in brief: as §1

Binder	SPOT peptide array binding signal intensity
B1	24
B2	7

These binders were tested against ScFus1 in the same assay as above.
Method in brief: as §1

Binder	SPOT peptide array binding signal intensity
B1	206
B2	317

Each binder was assayed against ScHof1 in the same assay as above.
Method in brief: as §1

Binder	SPOT peptide array binding signal intensity
B1	1
B2	1.5

The binders below were run against ScHse1 in the same assay as above.
Method in brief: as §1

Binder	SPOT peptide array binding signal intensity
B1	1290
B2	89

These binders were tested against ScLsb1 in the same assay as above.
Method in brief: as §1

Binder	SPOT peptide array binding signal intensity
B1	6.25
B2	≤ 0

Each binder was assayed against ScLsb2 in the same assay as above.
Method in brief: as §1

Binder	SPOT peptide array binding signal intensity
B1	2
B2	≤ 0

The binders below were run against ScLsb3 in the same assay as above.
Method in brief: as §1

Binder	SPOT peptide array binding signal intensity
B1	34.5
B2	≤ 0

Each binder was assayed against ScLsb4 in the same assay as above.
Method in brief: as §1

Binder	SPOT peptide array binding signal intensity
B1	8
B2	≤ 0

Each binder was assayed against ScMyo3 in the same assay as above.
Method in brief: as §1

Binder	SPOT peptide array binding signal intensity
B1	3.5
B2	1

The binders below were run against ScMyo5 in the same assay as above.
Method in brief: as §1

Binder	SPOT peptide array binding signal intensity
B1	8.5
B2	0.5

The binders below were run against ScNbp2 in the same assay as above.
Method in brief: as §1

Binder	SPOT peptide array binding signal intensity
B1	42.5
B2	≤ 0

Each binder was assayed against ScPex13 in the same assay as above.
Method in brief: as §1

Binder	SPOT peptide array binding signal intensity
B1	≤ 0
B2	≤ 0

Each binder was assayed against ScRvs167 in the same assay as above.
Method in brief: as §1

Binder	SPOT peptide array binding signal intensity
B1	3.17
B2	0.667

These binders were tested against ScSho1 in the same assay as above.
Method in brief: as §1

Binder	SPOT peptide array binding signal intensity
B1	201
B2	145

Each binder was assayed against ScSla1-D1-D2 in the same assay as above.
Method in brief: as §1

Binder	SPOT peptide array binding signal intensity
B1	12
B2	≤ 0

What follows are binders tested against ScSla1-D3 in the same assay as above.
Method in brief: as §1

Binder	SPOT peptide array binding signal intensity
B1	0.5
B2	15

The binders below were run against SpAbp1-D1 in the same assay as above.
Method in brief: as §1

Binder	SPOT peptide array binding signal intensity
B1	45
B2	≤ 0

Each binder was assayed against SpBbc1 in the same assay as above.
Method in brief: as §1

Binder	SPOT peptide array binding signal intensity
B1	≤ 0
B2	≤ 0

What follows are binders tested against SpBzz1-D1 in the same assay as above.
Method in brief: as §1

Binder	SPOT peptide array binding signal intensity
B1	111
B2	68.5

Each binder was assayed against SpBzz1-D2 in the same assay as above.
Method in brief: as §1

Binder	SPOT peptide array binding signal intensity
B1	≤ 0
B2	0.25

The binders below were run against SpCyk3 in the same assay as above.
Method in brief: as §1

Binder	SPOT peptide array binding signal intensity
B1	≤ 0
B2	1

Each binder was assayed against SpHof1 in the same assay as above.
Method in brief: as §1

Binder	SPOT peptide array binding signal intensity
B1	65.2
B2	204

What follows are binders tested against SpHof1-2 in the same assay as above.
Method in brief: as §1

Binder	SPOT peptide array binding signal intensity
B1	6.75
B2	13.5

These binders were tested against SpHof1-3 in the same assay as above.
Method in brief: as §1

Binder	SPOT peptide array binding signal intensity
B1	455
B2	7.5

Each binder was assayed against SpHse1 in the same assay as above.
Method in brief: as §1

Binder	SPOT peptide array binding signal intensity
B1	552
B2	45.5

Each binder was assayed against SpLsb1 in the same assay as above.
Method in brief: as §1

Binder	SPOT peptide array binding signal intensity
B1	0.75
B2	≤ 0

The binders below were run against SpLsb4 in the same assay as above.
Method in brief: as §1

Binder	SPOT peptide array binding signal intensity
B1	7
B2	≤ 0

These binders were tested against SpMyo1 in the same assay as above.
Method in brief: as §1

Binder	SPOT peptide array binding signal intensity
B1	9
B2	0.5

What follows are binders tested against SpNbp2 in the same assay as above.
Method in brief: as §1

Binder	SPOT peptide array binding signal intensity
B1	3
B2	≤ 0

The binders below were run against SpPex13 in the same assay as above.
Method in brief: as §1

Binder	SPOT peptide array binding signal intensity
B1	10
B2	≤ 0

What follows are binders tested against SpRvs167 in the same assay as above.
Method in brief: as §1

Binder	SPOT peptide array binding signal intensity
B1	6.67
B2	2

Each binder was assayed against SpSla1-D1-D2 in the same assay as above.
Method in brief: as §1

Binder	SPOT peptide array binding signal intensity
B1	≤ 0
B2	≤ 0

What follows are binders tested against SpSla1-D3 in the same assay as above.
Method in brief: as §1

Binder	SPOT peptide array binding signal intensity
B1	35
B2	≤ 0

These binders were tested against AgAbp1 in the same assay as above.
Method in brief: as §1

Binder	SPOT peptide array binding signal intensity
B2	2

What follows are binders tested against AgBbc1 in the same assay as above.
Method in brief: as §1

Binder	SPOT peptide array binding signal intensity
B2	0.5

The binders below were run against AgBem1-D1 in the same assay as above.
Method in brief: as §1

Binder	SPOT peptide array binding signal intensity
B2	≤ 0

Each binder was assayed against AgBzz1-D1 in the same assay as above.
Method in brief: as §1

Binder	SPOT peptide array binding signal intensity
B2	59

What follows are binders tested against AgBzz1-D2 in the same assay as above.
Method in brief: as §1

Binder	SPOT peptide array binding signal intensity
B2	78

Each binder was assayed against AgCyk3 in the same assay as above.
Method in brief: as §1

Binder	SPOT peptide array binding signal intensity
B2	1

What follows are binders tested against AgFus1 in the same assay as above.
Method in brief: as §1

Binder	SPOT peptide array binding signal intensity
B2	322

These binders were tested against AgHof1 in the same assay as above.
Method in brief: as §1

Binder	SPOT peptide array binding signal intensity
B2	18.5

Each binder was assayed against AgHse1 in the same assay as above.
Method in brief: as §1

Binder	SPOT peptide array binding signal intensity
B2	16

What follows are binders tested against AgLsb1 in the same assay as above.
Method in brief: as §1

Binder	SPOT peptide array binding signal intensity
B2	≤ 0

Each binder was assayed against AgLsb4 in the same assay as above.
Method in brief: as §1

Binder	SPOT peptide array binding signal intensity
B2	46

These binders were tested against AgMyo5 in the same assay as above.
Method in brief: as §1

Binder	SPOT peptide array binding signal intensity
B2	≤ 0

The binders below were run against AgNbp2 in the same assay as above.
Method in brief: as §1

Binder	SPOT peptide array binding signal intensity
B2	≤ 0

Each binder was assayed against AgRvs167 in the same assay as above.
Method in brief: as §1

Binder	SPOT peptide array binding signal intensity
B2	0.5

These binders were tested against AgSho1 in the same assay as above.
Method in brief: as §1

Binder	SPOT peptide array binding signal intensity
B2	≤ 0

The binders below were run against AgSla1-D1-D2 in the same assay as above.
Method in brief: as §1

Binder	SPOT peptide array binding signal intensity
B2	67

Each binder was assayed against AgSla1-D3 in the same assay as above.
Method in brief: as §1

Binder	SPOT peptide array binding signal intensity
B2	0.25

These binders were tested against CaAbp1-D1 in the same assay as above.
Method in brief: as §1

Binder	SPOT peptide array binding signal intensity
B2	≤ 0

What follows are binders tested against CaAbp1-D2 in the same assay as above.
Method in brief: as §1

Binder	SPOT peptide array binding signal intensity
B2	≤ 0

Each binder was assayed against CaBbc1 in the same assay as above.
Method in brief: as §1

Binder	SPOT peptide array binding signal intensity
B2	19.5

The binders below were run against CaBem1-D1 in the same assay as above.
Method in brief: as §1

Binder	SPOT peptide array binding signal intensity
B2	8.5

Each binder was assayed against CaBzz1-D1 in the same assay as above.
Method in brief: as §1

Binder	SPOT peptide array binding signal intensity
B2	82.5

What follows are binders tested against CaBzz1-D2 in the same assay as above.
Method in brief: as §1

Binder	SPOT peptide array binding signal intensity
B2	18.8

Each binder was assayed against CaCyk3 in the same assay as above.
Method in brief: as §1

Binder	SPOT peptide array binding signal intensity
B2	≤ 0

The binders below were run against CaFus1 in the same assay as above.
Method in brief: as §1

Binder	SPOT peptide array binding signal intensity
B2	1020

The binders below were run against CaHof1 in the same assay as above.
Method in brief: as §1

Binder	SPOT peptide array binding signal intensity
B2	≤ 0

What follows are binders tested against CaHse1 in the same assay as above.
Method in brief: as §1

Binder	SPOT peptide array binding signal intensity
B2	5.25

These binders were tested against CaLsb1 in the same assay as above.
Method in brief: as §1

Binder	SPOT peptide array binding signal intensity
B2	≤ 0

The binders below were run against CaLsb4 in the same assay as above.
Method in brief: as §1

Binder	SPOT peptide array binding signal intensity
B2	≤ 0

The binders below were run against CaMyo5 in the same assay as above.
Method in brief: as §1

Binder	SPOT peptide array binding signal intensity
B2	117

— the supplement of paper PMC4466140
